Potency and outcome data for 41 molecules are collected here from PubChem BioAssay (NCATS).

Assay [1] in a line: qHTS of pediatric cancer cell lines to identify multiple opportunities for drug repurposing: Confirmatory screen for U-2 OS cells (AID 1347122). Note: nearly all actives have a fitted effect of over 65% in size. Note: potency is the fitted concentration of half-maximal effect. The method, boiled down: (§1)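 Cells (500-1,000/well) rested 5 h, then received compounds for 48 h; metabolically active cells were measured by CellTiter-Glo luminescence. Final concentrations spanned up to 46 µM (MIPE, 11-point) or 0.59 nM-46 µM (NPC, 8-point) in primary screens, 11-point in follow-ups.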
A general note: qHTS replaces the single test concentration by a dilution series.

Assay [2] in a line: qHTS of pediatric cancer cell lines to identify multiple opportunities for drug repurposing: Confirmatory screen for RD cells (AID 1347124).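 Note: cells exposed to compound for 48 h before viability readout; nearly all actives have a fitted effect of over 65% in size.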 Note: potency is the fitted concentration of half-maximal effect. The method, boiled down:
as §1

A short description of assay [3]: qHTS of pediatric cancer cell lines to identify multiple opportunities for drug repurposing: Confirmatory screen for Saos-2 cells (AID 1347127). Note: nearly all actives have a fitted effect of over 60% in size. Note: potency is the fitted concentration of half-maximal effect. The method, boiled down: as §1
A short description of assay [4]: qHTS of pediatric cancer cell lines to identify multiple opportunities for drug repurposing: Confirmatory screen for SK-N-SH cells (AID 1347129).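 Note: cells exposed to compound for 48 h before viability read; nearly all actives have a fitted effect of over 60% in size.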 Note: potency is the fitted concentration of half-maximal effect. The method, boiled down: as §1
Assay [5] concerns Zika virus NS2B-NS3 protease. Nature of the assay: Primary screen GU AMC qHTS for Zika virus inhibitors (AID 1347154). Note: nearly all actives have a fitted effect of over 70% in size. In a few lines:
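Fluorogenic AMC-substrate cleavage by noncovalent NS2B-NS3 protease complex (25 nM, pH 8.0 Tris buffer with Tween 20) followed for 15 minutes at room temperature (~20% conversion). Percent inhibition from ex340/em450 signal change, fitted by 4-parameter Hill equation.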

Assay [6] deals with Zika virus NS2B-NS3 protease (linked construct). The experiment in a line: Primary screen NINDS Rhodamine qHTS for Zika virus inhibitors (AID 1347160). Note: nearly all actives have a fitted effect of over 55% in size. Note: potency is the fitted concentration of half-maximal effect. In a few lines: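 Kinetic fluorescence (Ex 480 nm, Em 540 nm) over 15 min with 1.5 microM Rhodamine110 peptide and 25 nM linked protease.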
Assay [7] in a line: qHTS of pediatric cancer cell lines to identify multiple opportunities for drug repurposing: Confirmatory screen for Rh18 cells (AID 1347125). Note: nearly all actives have a fitted effect of over 55% in size. Note: potency is the fitted concentration of half-maximal effect. In a few lines: as §1
Assay [8] in a line: qHTS of pediatric cancer cell lines to identify multiple opportunities for drug repurposing: Confirmatory screen for Rh30 cells (AID 1347126). Note: nearly all actives have a fitted effect of over 55% in size. Note: potency is the fitted concentration of half-maximal effect. The method, boiled down:
as §1

The nature of assay [9]: qHTS of pediatric cancer cell lines to identify multiple opportunities for drug repurposing: Confirmatory screen for OHS-50 cells (AID 1347128).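 Note: compound exposure lasted 48 h at 37 degrees C; nearly all actives have a fitted effect of over 55% in size.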 Note: potency is the fitted concentration of half-maximal effect. In a few lines: as §1
The subject of assay [10] is Zika virus NS2B-NS3 protease (unlinked complex). Nature of the assay: Primary screen GU Rhodamine qHTS for Zika virus inhibitors: Unlinked NS2B-NS3 protease assay (AID 1347159). Note: nearly all actives have a fitted effect of over 60% in size. In a few lines: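 A qHTS format was used, with compound concentrations ranging up to 114 microM. Each compound was preincubated with 25 nM NS2B-NS3 protease, and the substrate was then added at 1.5 microM. Curves were fitted with a 4-parameter Hill model.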

Assay [11] is described as follows: ZIKV-mCherry secondary qHTS for Zika virus inhibitors (AID 1347158). Note: top concentration of the series differs between compounds. In a few lines: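 Vero cells (5,000/well) were given compound, then infected with ZIKV-mCherry at MOI 1 for 48–72 h at 37 °C. After PFA fixation and Hoechst staining, imaging gave percent mCherry-positive cells. The positivity threshold was RFU above 450, 3 SD over negative controls.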
The subject of assay [12] is Zika virus NS2B-NS3 protease (linked). The experiment in a line: 384 well plate NINDS AMC confirmatory qHTS for Zika virus inhibitors (AID 1347163). Note: potency is the fitted concentration of half-maximal effect; nearly all actives have a fitted effect of over 50% in size. The conditions noted are these: Recombinant NS2B-NS3 protease, Ac-VKTGKR-AMC fluorescence. In a few lines:
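Linked NS2B-NS3 protease (final 5 nM, 30 nM or 60 nM) was preincubated with compounds (final up to 1 mM) for ~15 minutes. Ac-VKTGKR-AMC substrate (final 30 microM) then reacted for 25 minutes at room temperature in the dark. Fluorescence (ex 355/em 460 nm) was normalized to no-enzyme and no-inhibitor controls.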

Assay [13] deals with Zika virus NS2B-NS3 protease (linked construct). Nature of the assay: 384 well plate NINDS Rhodamine confirmatory qHTS for Zika virus inhibitors (AID 1347164). Note: nearly all actives have a fitted effect of over 65% in size. Note: potency is the fitted concentration of half-maximal effect. In a few lines:
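Compounds are incubated about 15 minutes with linked protease (5, 30 or 60 nM final). Rhodamine 110-tagged Ac-LKRR substrate (10 microM final) is added and fluorescence measured after 25 minutes.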

Assay [14] concerns Zika virus NS2B-NS3 protease (unlinked). The experiment in a line: Optimization of GU AMC qHTS for Zika virus inhibitors: Unlinked NS2B-NS3 protease assay (AID 1347151). Note: nearly all actives have a fitted effect of over 80% in size. Note: potency is the fitted concentration of half-maximal effect. The method, boiled down:
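Percent inhibition is derived from the 15-min change in AMC fluorescence, normalized against no-inhibitor and no-enzyme controls, then fitted to a 4-parameter Hill curve. Aprotinin was the intraplate control.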

Several values for one entry are separate records, joined by “and”; a condition that tells them apart may be missing. Identical values can stand only once. Records with an inconclusive call do not appear. Activity calls are given as the source filed them. Calls come from the whole dose curve; as a rule, active = well fitted curve in the direction sought with a large enough effect; inconclusive = small, poorly fitted or top-dose-only effect, or another doubt; inactive = no such curve, though single readings can be large; an effect the other way counts as inactive or inconclusive.

As to `CC[C@]1(O)C[C@@H]2CN(CCc3c([nH]c4ccccc34)[C@@](C(=O)OC)(c3cc4c(cc3OC)N(C)[C@H]3[C@@](O)(C(=O)OC)[C@H](OC(C)=O)[C@]5(CC)C=CCN6CC[C@]43[C@@H]65)C2)C1`, the Potency is 369 nM (active) and 1.17 µM (active) in [1]; 1.17 µM (active) in assay [2]; 657 nM (active) and 1.17 µM (active) in assay [3]; 0.148 µM (active) in [4]. Also, the Potency entry in [5] and in assay [6] was “inactive” throughout.

As to `OC[C@H]1O[C@@H](n2cnc3c2NC=NC[C@@H]3O)C[C@H]1O`, the Potency entry in assay [1], in assay [2], in assay [7], in assay [8], in [3] and in assay [9] was “inactive” throughout. Moreover, the Potency entry in assay [4] and in assay [5] was “inactive” each time.

For `Cc1nnc(C(C)C)n1C1C[C@H]2CC[C@@H](C1)N2CC[C@H](NC(=O)C1CCC(F)(F)CC1)c1ccccc1` (some centres not stated), the Potency entry in assay [1], in assay [4] and in [5] was “inactive” each time. The Potency in assay [2] was 7.37 µM (active); in [7] it was 6.57 µM (active); in assay [8], 9.27 µM (active).

In the case of `O=C(Nc1cccc(Br)c1)c1cccc(S(=O)(=O)N2CCCCCC2)c1`, the Potency result in assay [1], in [2], in assay [7], in assay [8], in [3] and in assay [9] was “inactive” in each case. Moreover, the Potency result in [4], in assay [5], in assay [10] and in [6] was “inactive” in each case.

Consider `CN(C)C1CCN(C(=O)c2ccc(NC(=O)Nc3nc(N4CCOCC4)nc(N4CCOCC4)n3)cc2)CC1`, for which the Potency in assay [1] was 3.69 µM (active); in assay [2], 0.293 µM (active); in [7], 0.293 µM (active); in [3], 329 nM (active); in assay [9], 0.465 µM (active); in assay [4], 3.72 µM (active). Moreover, the Potency entry in assay [8], in assay [5], in assay [10] and in assay [6] was “inactive” in each case.

In the case of `NC1=N[C@@]2(c3cc(NC(=O)c4ccc(F)cn4)ccc3F)COC[C@@H]2CS1`, the Potency result in assay [1], in assay [2], in assay [7], in [8], in assay [3] and in [9] was “inactive” in each case. For the same molecule, the Potency result in assay [4] and in [5] was “inactive” in each case.

With `C[C@H](NC(=O)C(=O)Nc1ccccc1C(C)(C)C)C(=O)N[C@@H](CC(=O)O)C(=O)COc1c(F)c(F)cc(F)c1F`, the outcome in assay [11] was inactive.

With `CC1(C)CCC(CN2CCN(c3ccc(C(=O)NS(=O)(=O)c4ccc(NCC5CCOCC5)c([N+](=O)[O-])c4)c(Oc4cnc5[nH]ccc5c4)c3)CC2)=C(c2ccc(Cl)cc2)C1`, the Potency in [12] was 31.6 µM (active). Besides, the Potency result in assay [13] was “inactive”.

As to `NC(=O)c1ccc2nc(-c3ccc(Oc4ccc(Cl)cc4)cc3)[nH]c2c1`, the Potency in [13] is 251 µM (active).

`CCCCC1C(=O)N(c2ccccc2)N(c2ccccc2)C1=O`: the Potency result in assay [14] and in [5] was “inactive” in each case.

Regarding `COC(=O)C1=CO[C@@H](O)[C@@H]2C(CO)=CC[C@@H]12`, the Potency result in [5] is “inactive”.

Turning to `CCN(CC)CCOC(=O)c1ccc(N)cc1`, the Potency entry in assay [14] and in assay [5] was “inactive” throughout.

For the molecule `CCN(CC)CCNC(=O)c1ccc(N)cc1`, the Potency entry in assay [14], in assay [5], in assay [10] and in [6] was “inactive” each time.

Take `Cc1c(O)cccc1C(=O)N[C@@H](CSc1ccccc1)[C@H](O)CN1C[C@H]2CCCC[C@@H]2C[C@@H]1C(=O)NC(C)(C)C`: in [5], the Potency result was “inactive”.

Consider `CC(C)n1cnc2c(NCCCCCCNC(=O)OC(C)(C)C)nc(NCCO)nc21`, for which the Potency entry in [5] was “inactive”.

Turning to `CCOC(CN1C(=O)[C@](CC(=O)Nc2ccc(C)cc2)(NC(=O)Nc2ccc(C)cc2)c2ccccc21)OCC`, the Potency result in assay [5] was “inactive”.

For `Clc1cc(Cl)cc(CNc2ncncc2-c2ccc3c(c2)OCO3)c1`, in assay [5], the Potency entry was “inactive”.

In the case of `CC(=O)CCCCn1c(=O)c2c(ncn2C)n(C)c1=O`, the Potency result in assay [14], in assay [5], in assay [10] and in assay [6] was “inactive” each time.

`Cn1cc(C=C2C(=O)Nc3cccnc32)c2ccccc21`: the Potency entry in assay [5] is “inactive”.

Consider `CC[C@H]1OC(=O)[C@H](C)[C@@H](O[C@H]2C[C@@](C)(OC)[C@@H](O)[C@H](C)O2)[C@H](C)[C@@H](O[C@@H]2O[C@H](C)C[C@H](N(C)C)[C@@H]2O)[C@](C)(O)C[C@@H](C)CN(C)[C@H](C)[C@@H](O)[C@]1(C)O`, for which the Potency result in assay [5] is “inactive”.

For the molecule `O=C(Nc1c(Cl)cncc1Cl)c1ccc(OC(F)F)c(OCC2CC2)c1`, in assay [5], the Potency entry was “inactive”.

For the molecule `O=C1NC(=O)C(c2ccccc2)(c2ccccc2)N1`, the Potency entry in assay [14] and in [5] was “inactive” throughout.

On to `CC/C(=C(\c1ccccc1)c1ccc(OCCN(C)C)cc1)c1ccccc1`, for which the Potency result in [14] and in assay [5] was “inactive” throughout.

For the molecule `CC(C)(C)C(=O)Oc1ccc2c(c1)nc(NC(=O)c1cccc([N+](=O)[O-])c1)n2CCCO`, the Potency result in [5] is “inactive”.

For the molecule `O=c1ccn([C@@H]2O[C@H](CO)[C@H](O)[C@H]2O)c(=O)[nH]1`, the Potency entry in [5] is “inactive”.

As to `CCN1CCC[C@H]1CNC(=O)c1cc(S(N)(=O)=O)ccc1OC`, the Potency result in assay [14], in assay [5], in [10] and in assay [6] was “inactive” each time.

For the molecule `CC=CC(=O)N(CC)c1ccccc1C`, the Potency entry in assay [5] was “inactive”.

In the case of `NC(N)=Nc1nc(CSCC/C(N)=N/S(N)(=O)=O)cs1`, the Potency entry in assay [14] and in [5] was “inactive” in each case.

As for `CC(C)C(C)C=CC(C)C1CCC2C3=CC=C4CC(O)CCC4(C)C3CCC21C` (configuration not stated), in [5], the Potency entry was “inactive”.

On to `Cc1ccc([C@@H]2O[C@H](CO)[C@@H](O)[C@H](O)[C@@H]2O)cc1Cc1ccc(-c2ccc(F)cc2)s1`, for which the Potency result in [5] is “inactive”.

On to `CC(=O)O[C@]1(C(C)=O)CC[C@H]2[C@@H]3C=C(Cl)C4=CC(=O)[C@@H]5C[C@@H]5[C@]4(C)[C@H]3CC[C@@]21C`, for which the Potency entry in [14], in assay [5], in [10] and in assay [6] was “inactive” in each case.

On to `CCCNC(=O)NS(=O)(=O)c1ccc(Cl)cc1`, for which the Potency entry in [14], in assay [5], in [10] and in [6] was “inactive” in each case.

On to `COc1ccc(-n2c(C)c([N+](=O)[O-])c3ccc(O)cc32)cc1`, for which the Potency entry in [5] is “inactive”.

Turning to `COc1cccc2c1CCCC2CCCN1CCN(C2CCCCC2)CC1` (configuration not stated), the Potency result in [5] was “inactive”.

With `COC(=O)[C@@H]1[C@H]2C[C@H]3c4[nH]c5ccccc5c4CCN3C[C@@H]2CC[C@@H]1O`, the Potency entry in assay [14], in [5], in assay [10] and in [6] was “inactive” each time.

For `O=c1cc(-c2ccccc2)oc2cc(O)c(O)c(O)c12`, the Potency in [14] is 2.71 µM (active); in assay [6], 17.5 µM (active); in [12], 141 µM (active). In assay [5], the Potency result was “inactive”. Besides, in assay [11], the call was inactive.

As to `COc1ccccc1N1CCN(CCCNc2cc(=O)n(C)c(=O)n2C)CC1`, the Potency result in assay [14], in assay [5], in assay [10] and in [6] was “inactive” each time.

Regarding `C[N+](C)(C)CC(=O)O`, the Potency entry in [5] is “inactive”.

`CN(C)CCC(c1ccccc1)c1ccccn1` (configuration not stated): the Potency result in [14], in assay [5], in assay [10] and in assay [6] was “inactive” throughout.

Consider `N[C@H](CSC(c1ccccc1)(c1ccccc1)c1ccccc1)C(=O)O`, for which the Potency result in [5] is “inactive”.

As to `O=C(CCc1ccc(O)cc1)c1c(O)cc(O)cc1O[C@@H]1O[C@H](CO)[C@H](O)[C@H](O)[C@H]1O`, in assay [5], the Potency result is “inactive”.
